Laboratory results taken from ChEMBL document CHEMBL3988442, “University of Dundee, Small-Polar-MMV Screening Library” (2021).

Biological target: T1, Aspartate--tRNA(Asp/Asn) ligase (Mycobacterium tuberculosis (strain ATCC 25618 / H37Rv)) (UniProt P9WFW3)
T1 sequence (whole entry): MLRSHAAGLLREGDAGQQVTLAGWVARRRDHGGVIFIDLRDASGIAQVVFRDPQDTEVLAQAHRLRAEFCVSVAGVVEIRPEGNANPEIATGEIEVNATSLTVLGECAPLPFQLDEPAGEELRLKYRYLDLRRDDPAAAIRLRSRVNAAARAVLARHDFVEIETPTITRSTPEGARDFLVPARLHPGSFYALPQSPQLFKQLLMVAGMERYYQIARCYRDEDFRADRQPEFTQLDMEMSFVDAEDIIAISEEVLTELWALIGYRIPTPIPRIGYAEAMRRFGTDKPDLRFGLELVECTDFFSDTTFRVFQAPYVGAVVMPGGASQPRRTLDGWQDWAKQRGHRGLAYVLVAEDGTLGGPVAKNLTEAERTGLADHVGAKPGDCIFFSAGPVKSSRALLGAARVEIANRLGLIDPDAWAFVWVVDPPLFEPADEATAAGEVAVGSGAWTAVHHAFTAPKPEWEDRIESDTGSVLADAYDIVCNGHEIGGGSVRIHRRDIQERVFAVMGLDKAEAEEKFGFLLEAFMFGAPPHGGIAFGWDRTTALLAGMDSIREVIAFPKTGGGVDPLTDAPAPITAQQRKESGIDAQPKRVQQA
Test: Assay for Asp RNA synthetase-1 from Mycobacterium tuberculosis
Assay type: functional
Set-up: scale not given: in the data most compounds retested in dose-response had high values
Details: 30 µM

Row | Structure (SMILES) | Percent Effect
1 | CCc1noc(C(C)N2CCC(C(=O)Nc3cnn(CC)c3)CC2)n1 (stereo unspecified) | -3.65%
2 | O=C(NCCc1nnc2n1CCC2)NC1(c2cccc(F)c2)CC1 | 3.98%
3 | OCC1CCCCN1c1ccc(-c2nc(-c3ccccc3F)no2)cn1 (stereo unspecified) | -6.87%
4 | O=C(NCc1ccccc1)[C@H]1C[C@@H]2CN(S(=O)(=O)C3CC3)C[C@H]1O2 | 6.82%
5 | CC(=O)Nc1nc(C(=O)NC(C)c2ccc3c(c2)OCCO3)cs1 (stereo unspecified) | -1.73%
6 | CCn1cnnc1CNC(=O)NC(C)c1cccs1 (stereo unspecified) | 0.243%
7 | CCOc1cccc(NS(=O)(=O)c2cc(C)c(C(=O)O)s2)c1 | 1.62%
8 | CN(Cc1ccc2c(c1)OCCO2)C(=O)Cn1cccnc1=O | -2.54%
9 | CCC1=N[C@@]2(CC[C@@H]3CN(S(=O)(=O)CC(C)C)C[C@@H]32)C(=O)N1C | 0.189%
10 | NS(=O)(=O)CCNC(=O)C1(c2ccc(Br)cc2)CC1 | 1.66%
11 | Cc1cnc(CN2CCCC(c3cc(C(F)(F)F)[nH]n3)C2)cn1 (stereo unspecified) | -6.86%
12 | CCc1nccn1C1CCCN(C(=O)Cc2ccc(OC)c(F)c2)C1 (stereo unspecified) | -7.86%
13 | CC(=O)Nc1nc(CN2CCCC2Cn2cncn2)cs1 (stereo unspecified) | -6.16%
14 | O=C(NCCOc1ccc2c(c1)OCO2)C1CC(=O)N(CC2CC2)C1 (stereo unspecified) | 4.55%
15 | Cc1cccc(C(=O)N(C)Cc2cc(Br)cs2)n1 | -0.0599%
16 | NC(=O)C1CCN(C(=O)c2cccc(CN3CCOCC3)c2)CC1 | -1.59%
17 | CN1CCC/C1=N\S(=O)(=O)c1ccc(NC(=O)c2cccs2)cc1 | -0.972%
18 | COc1cc(C(=O)NC(CC(=O)O)c2cccs2)cc(Cl)c1OC (stereo unspecified) | 3.71%
19 | COCC1CC2(CCN(Cc3cnn(C)c3)CC2)CN1c1ncccn1 (stereo unspecified) | -0.238%
20 | CNC(=O)CN1CCCC12CCN(C(=O)c1ccsc1)CC2 | 0.137%
21 | Cc1ccc(S(=O)(=O)N2CCc3nc(C4CCNCC4)ncc3C2)cc1 | -1.21%
